Data from PubChem BioAssay (NCI).
Compounds without any hit were thinned out: in the full panel of roughly 79,000, 15% have a hit. The source made the active and inactive calls. No stated cut-off is given here; in the data, active means growth inhibition above about 70%; inactive means the rest.

Columns and labels:
[1] = NCI Yeast Anticancer Drug Screen. Data for the rad52 strain (AID 147);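 further: 0% = growth of vehicle-treated control cultures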; conditions: S. cerevisiae rad52 mutant growth inhibition, stronger effect = higher value
Outline: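 Measured: yeast growth inhibition. System: strain with a defined DNA damage repair alteration. Reference: vehicle-treated control cultures.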

[2] = NCI Yeast Anticancer Drug Screen. Data for the wt1 strain (AID 149);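 further: 0% = growth of vehicle-treated wt1 cultures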; conditions: S. cerevisiae wt1 strain (SPY 50644) growth inhibition, stronger effect = higher value
Outline: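 Each compound is tested on wt1 yeast and the loss of growth versus vehicle gives the inhibition value.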

[3] = NCI Yeast Anticancer Drug Screen. Data for the rad50EPP+ strain (AID 151);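 further: 0% = growth of vehicle-treated control cultures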; conditions: S. cerevisiae rad50 mutant strain, stronger effect = higher value
Outline: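 One strain with a rad50 alteration (rad50EPP+) was compound-treated, its growth then compared to that of vehicle controls.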

[4] = NCI Yeast Anticancer Drug Screen. Data for the mgt1 strain (AID 153); conditions: S. cerevisiae mgt1 mutant growth inhibition, stronger effect = higher value
Outline: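 After exposure of the mgt1 yeast mutant to compound, growth was measured and reported as inhibition compared with vehicle controls.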

[5] = NCI Yeast Anticancer Drug Screen. Data for the rad50 strain (AID 155);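 further: 0% = growth of vehicle-only cultures of the same strain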; conditions: S. cerevisiae rad50 strain growth inhibition, stronger effect = higher value
Outline: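 Vehicle-treated cultures provide the reference for the growth inhibition reported for compound-exposed, repair-deficient yeast.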

[6] = NCI Yeast Anticancer Drug Screen. Data for the mec2-1 strain (AID 157); conditions: S. cerevisiae mec2-1 strain, stronger effect = higher value
Outline: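 Test agents were screened against the mec2-1 yeast strain, with defined DNA repair or cell cycle alteration. Growth was scored as inhibition against vehicle-only controls.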

Measured: growth inhibition

O=C(NC(Nc1ccc(F)c(Cl)c1)(C(F)(F)F)C(F)(F)F)C(C(F)(F)F)C(F)(F)F
inactive: [1]; at 1.2 µM -2% | [1]; at 3.7 µM 12% | [2]; at 1.2 µM 8% | [2]; at 3.7 µM 7% | [2]; at 11.0 µM 48% | [3]; at 1.2 µM -7% | [3]; at 3.7 µM -13% | [3]; at 11.0 µM -25% | [3]; at 33.0 µM -16% | [3]; at 100.0 µM 2% | [4]; at 1.2 µM 26% | [4]; at 3.7 µM 25% | [4]; at 11.0 µM 54% | [5]; at 1.2 µM 8% | [5]; at 3.7 µM 17% | [5]; at 5.0 µM (retest, dose inferred, filed as 0.5) 28% | [5]; at 11.0 µM 44% | [5]; at 50.0 µM 24.6% | [6]; at 1.2 µM 8% | [6]; at 3.7 µM 23%
active: [1]; at 11.0 µM 70% | [1]; at 33.0 µM 93% | [1]; at 100.0 µM 97% | [2]; at 33.0 µM 96% | [2]; at 100.0 µM 98% | [4]; at 33.0 µM 94% | [4]; at 100.0 µM 98% | [5]; at 33.0 µM 91% | [5]; at 50.0 µM (retest, dose inferred, filed as 5.0) 96% | [5]; at 100.0 µM 96%
